Source: PubChem
This is a sample that favours compounds with a hit; in the whole collection about 11% have one here.
IMPase Li cell – cell-permeable IMPase inhibitors with lithium potentiation; CHO-M1 cells, IP1 TR-FRET (IP-One), carbachol + lithium; Potency, µM (doses to about 59.4 µM), actives largely listed as inhibitors; 210,000 tested, 0.35% active; AID 1457; active = well fitted inhibition curve with a large enough effect; inconclusive = small, poorly fitted or top-dose-only effect; inactive = no such curve, though single readings can be large or run the other way;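 also: IP1 builds up when IMPase is blocked and the TR-FRET signal falls; nearly all actives have a fitted effect of over 50% in size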
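CHO cells stably expressing M1 receptor (2000/well, cultured 16–30 h) treated 30 min at 37C with compound plus low lithium. Cytosolic IP1 by TR-FRET (665/620 ratio and 620 channel) after 10 min lysis; AC50 by Hill fit.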
ALDH1A1 inh – blocks purified human ALDH1A1 activity; Purified ALDH1A1, NADH fluorescence, propionaldehyde substrate; Potency, µM (titrated, usually from 75.3 µM), actives largely listed as inhibitors; P00352; 220,000 tested, 7.3% active
HPGD inh – HPGD (human) dehydrogenase inhibition; purified HPGD, NADH fluorescence kinetic, PGE2 substrate; AID 894; 150,000 tested, 4.3% active; P15428; Potency, µM, usual class: inhibitors
Target sequence (P15428 whole entry, looked up): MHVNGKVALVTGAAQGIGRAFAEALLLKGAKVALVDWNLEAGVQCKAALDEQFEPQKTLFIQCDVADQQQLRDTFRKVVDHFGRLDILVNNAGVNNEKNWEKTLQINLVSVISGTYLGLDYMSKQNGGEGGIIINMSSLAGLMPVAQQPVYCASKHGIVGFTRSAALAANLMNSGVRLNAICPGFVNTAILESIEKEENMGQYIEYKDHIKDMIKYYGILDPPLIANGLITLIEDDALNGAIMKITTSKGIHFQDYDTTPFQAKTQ
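20 nM HPGD preincubated 15 min at room temperature with compound in 50 mM Tris-HCl pH 8, 0.01% Tween 20. Started with 1 mM NAD+ and 30 uM prostaglandin E2; NADH fluorescence (360/450 nm) read 5 times over 30-s intervals, last minus first.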
IMPase cell inh – IMPase inhibition in cells; CHO-M1 cells, IP1 accumulation, HTRF TR-FRET ratio; inhibition (IP1 accumulation), % at 46.1 µM; 120,000 tested, under 10 active; AID 901; active = well fitted curve in the direction sought with a large enough effect in the signal ratio, not every such curve was filed as active; inconclusive = small, poorly fitted or top-dose-only effect, or a change in a side signal; inactive = no such curve, though single readings can be large or run the other way; the % refers to the signal ratio;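 also: cells stimulated with carbachol in lithium chloride buffer; higher means more IMPase inhibition seen as more IP1 and lower FRET ratio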
Target sequence (P97697 whole entry, looked up): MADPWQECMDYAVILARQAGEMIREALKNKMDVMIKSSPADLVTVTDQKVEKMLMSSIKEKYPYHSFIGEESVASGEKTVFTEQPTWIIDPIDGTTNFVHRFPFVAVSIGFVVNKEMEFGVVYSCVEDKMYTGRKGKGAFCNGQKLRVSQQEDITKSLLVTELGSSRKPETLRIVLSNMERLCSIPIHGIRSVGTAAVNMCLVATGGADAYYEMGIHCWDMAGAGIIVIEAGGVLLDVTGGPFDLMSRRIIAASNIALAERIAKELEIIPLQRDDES
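In this qHTS, compounds (final up to 46 uM) act on CHO-M1 cells that are then activated through the M1 receptor with carbachol, in pH 7.4 buffer containing 50 mM LiCl, for 30 min. IP1 accumulation is quantified by the IP-One immunoassay.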
PNC inhibitor – perinucleolar compartment assembly inhibition; PC3M PTB-GFP, PNC prevalence imaging, 16 h; stronger effect = lower value; activity change (PNC), negative = inhibition, % at 10 µM; 140,000 tested, 3.1% active;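 active = readout at or below -70, meaning at least 70% loss of cells showing the perinucleolar compartment, a nuclear body marking cancer cells; inconclusive = readout between -30 and a set limit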
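PC3M cells stably expressing PTB-GFP, 750–1000 cells/well, treated 16 h at 37 °C with compound (23 nl of library stock), in duplicate. After paraformaldehyde fixation and Hoechst stain, imaged at 20x; PNC prevalence scored by image analysis.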
Hits are given with their value; [ ] = remark or other dose. Unless noted, calls follow the shape of the dose curve; as a rule, active = well fitted inhibition curve with a large enough effect (not every such curve was filed as active); inconclusive = small, poorly fitted or top-dose-only effect, or another doubt; inactive = no such curve, though single readings can be large or run the other way.

`Cc1ccc(/C(C#N)=C\c2ccc(N3CCOCC3)o2)cc1` gave IMPase Li cell inactive, ALDH1A1 inh 10µM, HPGD inh inconclusive, IMPase cell inh inactive and PNC inhibitor inactive.
`CCNc1ncc2nc(CCc3ccccc3)c(=O)n(CCC#N)c2n1` gave IMPase Li cell inactive and ALDH1A1 inh inconclusive.
`COc1ccc(CNc2nc3ccccc3n2Cc2ccc(Cl)cc2)cc1OC` gave IMPase Li cell inactive, ALDH1A1 inh inactive, HPGD inh inactive and PNC inhibitor inactive.
Screening CCOC(=O)c1nc(NCc2ccccc2F)c2ccccc2n1 returned IMPase Li cell inactive and ALDH1A1 inh inactive.
For Cc1ccc(-c2n[nH]c(=S)c3ccccc23)cc1 the results were IMPase Li cell inconclusive and ALDH1A1 inh 0.35µM.
For CN(C)/C=C/C1=CC(=O)CC(C)(C)C1 the results were IMPase Li cell inactive and ALDH1A1 inh 8.9µM.
For N#C/C(=C\c1ccccc1)c1nc2ncccc2[nH]1 the results were IMPase Li cell inactive, ALDH1A1 inh inactive, HPGD inh inactive, IMPase cell inh inactive and PNC inhibitor inactive.
Screening Nc1nc(Cc2ccccc2)nc(Cc2ccccc2)c1-c1ccccc1 returned IMPase Li cell inactive, ALDH1A1 inh inactive[13.5 µM] and HPGD inh inactive.
Screening O=C(/C=C/c1cccc([N+](=O)[O-])c1)N1CCN(c2ccccc2F)CC1 returned IMPase Li cell inactive, ALDH1A1 inh inactive, HPGD inh inactive and PNC inhibitor inactive.
For Cc1nc(NS(=O)(=O)c2ccccc2)sc1NC(=O)OCCN(C)C the results were IMPase Li cell inactive, ALDH1A1 inh 14µM, HPGD inh inactive, IMPase cell inh inactive and PNC inhibitor inactive.
COc1ccccc1Cn1nnc2c(=O)[nH]c(C3CCN(C(=O)c4ccc(F)cc4)CC3)nc21 was read as IMPase Li cell inactive, ALDH1A1 inh inactive, HPGD inh 11µM, IMPase cell inh inactive and PNC inhibitor inactive.
For COC(=O)CCC(=O)OC1(C)C(=O)C=C2C=C(c3ccc(C#N)cc3)OC=C2C1=O (centres undefined) the results were IMPase Li cell inactive, ALDH1A1 inh inactive and HPGD inh inactive.
For Cc1ccc2cc(CN(CC3CCCO3)C(=S)Nc3ccccc3)c(=O)[nH]c2c1 (centres undefined) the results were IMPase Li cell inactive and ALDH1A1 inh inconclusive.
Screening Cn1cccc1CC(=O)NNC(=S)Nc1ccc(Cl)cc1Cl returned IMPase Li cell inactive, ALDH1A1 inh 10µM, HPGD inh 11.2µM, IMPase cell inh inactive and PNC inhibitor inactive.
`CCN(CC)c1ccc(NC(=O)c2cnccn2)cc1S(=O)(=O)Nc1ccc(OC)cc1` gave IMPase Li cell inactive, ALDH1A1 inh inactive, HPGD inh inactive and PNC inhibitor inconclusive.
Screening CCOC(=O)N1CCC(=NNS(=O)(=O)c2cccc([N+](=O)[O-])c2)CC1 returned IMPase Li cell inactive, ALDH1A1 inh 10µM, HPGD inh inactive, IMPase cell inh inactive and PNC inhibitor inactive.
Cc1ccc(-c2cc(-c3ccccc3)c3c(N)c(S(C)(=O)=O)sc3n2)cc1 was read as IMPase Li cell 10µM, ALDH1A1 inh inconclusive, HPGD inh inconclusive, IMPase cell inh inactive and PNC inhibitor inconclusive.
Screening O=C(/C=C/c1ccc(Cl)cc1)NC(=S)Nc1ccc(N2CCOCC2)c(Cl)c1 returned ALDH1A1 inh 14µM, IMPase cell inh inactive and PNC inhibitor inactive.
`CCCCN(c1ccccc1)S(=O)(=O)c1ccc2c(c1)CCN2C(=O)CCC(=O)O` gave IMPase Li cell inactive, ALDH1A1 inh inactive, HPGD inh inactive, IMPase cell inh inactive and PNC inhibitor -83.
For CCn1ncc(Br)c1C(=O)Nc1nccs1 the results were IMPase Li cell inactive, ALDH1A1 inh inactive, HPGD inh 25µM, IMPase cell inh inactive[1.84 µM] and PNC inhibitor inconclusive.
O=C(COc1cccc(NC(=O)c2ccccc2)c1)c1ccccc1 was read as IMPase Li cell inactive and ALDH1A1 inh inactive.
For COc1ccc(C(=O)CSc2n[nH]c(-c3ccco3)n2)cc1 the results were IMPase Li cell inactive, ALDH1A1 inh inactive, HPGD inh 3.5µM, IMPase cell inh inactive and PNC inhibitor -107.
For C=CCC1(O)C=CCC2C3C4C(OC(C)(C)C)C2C1C34 (centres undefined) the results were ALDH1A1 inh inactive[13.5 µM].
`CCOc1ccc(NS(=O)(=O)CC23CCC(CC2=O)C3(C)C)cc1` (centres undefined) gave IMPase Li cell inactive, ALDH1A1 inh inactive, HPGD inh inactive, IMPase cell inh inactive and PNC inhibitor inactive.
Screening Cc1ccc(C)n1-c1ccc(C(=O)NN)s1 returned IMPase Li cell inactive and ALDH1A1 inh 14µM.
Screening Cc1cccc(CNc2ncnc3ccc(-c4c(C)noc4C)cc23)c1 returned IMPase Li cell inactive, ALDH1A1 inh inactive and HPGD inh 13µM.
`O=C1CC(c2nc3ccccc3[nH]2)CN1c1ccccc1` (centres undefined) gave IMPase Li cell inactive, ALDH1A1 inh inactive, HPGD inh inactive, IMPase cell inh inactive and PNC inhibitor inactive.
COc1ccc(Oc2ncc3nc(-c4cccc(C#N)c4)c(=O)n(C)c3n2)cc1 was read as IMPase Li cell inactive and ALDH1A1 inh inactive.
`Cn1c(CCN2CCCCC2)nc2cc(NS(=O)(=O)c3ccc(Cl)cc3)ccc21` gave IMPase Li cell inactive, ALDH1A1 inh inconclusive, HPGD inh inactive, IMPase cell inh inactive and PNC inhibitor -93.
`O=[N+]([O-])c1ccc(N2CCCC2)nc1N1CCCC1` gave ALDH1A1 inh 1.41µM.
Screening Cc1ccc(Cl)c(Nc2ccccc2C(=O)O)c1Cl returned IMPase Li cell inactive, ALDH1A1 inh inactive, HPGD inh inactive, IMPase cell inh inactive and PNC inhibitor inactive.
`O=C1N(Cc2ccccc2F)c2ccccc2C12OCCCO2` gave IMPase Li cell inactive, ALDH1A1 inh 22µM, HPGD inh inactive, IMPase cell inh inactive and PNC inhibitor inactive.
For COc1ccccc1Cn1nnc2c(=O)[nH]c(C3CCN(C(=O)c4ccc(C)cc4)CC3)nc21 the results were IMPase Li cell inactive, ALDH1A1 inh inactive, HPGD inh inconclusive, IMPase cell inh inactive and PNC inhibitor inactive.
CC(C)Cn1c(-c2csc3c2CCCC3)n[nH]c1=S was read as IMPase Li cell inactive, ALDH1A1 inh 35µM, HPGD inh 28µM, IMPase cell inh inactive and PNC inhibitor inactive.
For Cc1ccc(-c2nnc(Nc3ccc(Br)cc3)c3ccccc23)cc1S(=O)(=O)N1CCCCC1 the results were IMPase cell inh inactive.
Screening O=C(NCC(O)COc1ccc([N+](=O)[O-])cc1)Nc1ccccc1 (centres undefined) returned ALDH1A1 inh 20µM.
`CCCCCC(=O)NNC(=S)NC(=O)c1ccc([N+](=O)[O-])cc1` gave IMPase Li cell inactive and ALDH1A1 inh 6.3µM.
